Screening results: PubChem BioAssay, National Center for Advancing Translational Sciences (NCATS)
DRD3 antagonist – qHTS of D3 Dopamine Receptor Antagonist: qHTS; D3R cells, DiscoveRx beta-arrestin luminescence, antagonist mode; hits give low values; max response, negative = inhibition, %; D(3) dopamine receptor (Homo sapiens), P35462; 2.5% of 360,000 active; AID 652054, 2013; in the data active means max response below about -50%; inconclusive means no clear call, values can overlap the other calls; further: on the % scale 0 is the no-effect control and ±100 the full control effect
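Cells expressing the human receptor were seeded at 1500 cells/well, incubated overnight at 37 degrees C in 5% CO2, then exposed to library compounds with dopamine controls for 90 minutes at 37 degrees C before luminescent detection.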
D3 ag – qHTS of D3 Dopamine Receptor Agonist: qHTS; D(3) dopamine receptor (Homo sapiens), P35462; D3R DiscoveRx beta-arrestin cells, luminescence, 90 min; max activation, %; 0.58% of 410,000 active; in the data active means max activation above about 30%; further: 0% is about no effect
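Cells at 1500/well, incubated overnight, then treated with pinned compounds (dopamine as control) for 90 min at 37 degrees C. DiscoveRx reagent added for 30 - 60 minutes at room temperature; luminescence read.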
D1 potentiator – Potentiators of Human D1 Dopamine Receptor: qHTS; D(1A) dopamine receptor (Homo sapiens), P21728; HEK293 TREx D1 cells, calcium flux, dopamine EC20 potentiation; potentiation, % at 10 µM; 0.036% of 360,000 active; in the data active means potentiation above about 30%; further: 0% is about no effect
Target sequence (P21728 whole entry, looked up): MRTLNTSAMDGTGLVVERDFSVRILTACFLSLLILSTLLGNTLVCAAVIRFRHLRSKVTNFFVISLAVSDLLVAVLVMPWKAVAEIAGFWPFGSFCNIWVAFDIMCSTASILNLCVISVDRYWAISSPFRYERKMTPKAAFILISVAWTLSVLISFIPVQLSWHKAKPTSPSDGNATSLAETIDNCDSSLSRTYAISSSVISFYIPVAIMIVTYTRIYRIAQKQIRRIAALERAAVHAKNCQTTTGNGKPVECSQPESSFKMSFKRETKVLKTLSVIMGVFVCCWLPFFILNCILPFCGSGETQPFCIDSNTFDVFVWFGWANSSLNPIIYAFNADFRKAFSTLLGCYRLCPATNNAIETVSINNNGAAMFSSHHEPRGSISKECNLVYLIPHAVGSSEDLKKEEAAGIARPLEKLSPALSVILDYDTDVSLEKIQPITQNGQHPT
D1 agonist – Allosteric Agonists of the Human D1 Dopamine Receptor: qHTS. D(1A) dopamine receptor (Homo sapiens), P21728. HEK293 T-REx D1 cells, calcium flux, agonist mode. activation, % at 2 µM. 1% of 360,000 active. AID 504660, 2011; in the data active means activation above about 30%; further: 0% is about no effect
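Tetracycline-induced HEK293 TREx D1 cells, force-coupled to calcium signalling, were dye-loaded with a no-wash calcium kit. Compound was pin-added after a 10 s baseline. Fluorescence was read kinetically at 1 cycle/s for 180 s, with calcium rises flagged as agonism.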
D1 antag – Antagonist of Human D 1 Dopamine Receptor: qHTS; D(1A) dopamine receptor (Homo sapiens), P21728; HEK293 TREx D1 cells, calcium flux, dopamine EC80; hits give low values; activity change, negative = inhibition, % at 10 µM; 3.2% of 360,000 active; in the data active means activity change below about -30%; further: on the % scale 0 is the no-effect control and ±100 the full control effect
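Inducible Hek293 Trex D1 cells (tetracycline, overnight, 30 C). Calcium dye 30–90 min RT. Antagonist mode: EC80 dopamine added after 180 s compound read.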
* = called active by the depositor; ? = inconclusive; . = no result shown. An excerpt weighted towards active compounds, which were near 6% of everything screened.

SMILES | DRD3 antagonist | D3 ag | D1 potentiator | D1 agonist | D1 antag
CCNc1nc(Cl)nc(NC2CCCCC2)n1 | 3 | -4 | 1 | 1 | -19
CC(C)Cn1c(Cc2ccccc2)n[nH]c1=S | 7 | -10 | -2 | 33* | -35*
CC1(C)C/C(=N\NC(=S)Nc2ccccc2F)c2cc(O)ccc2O1 | -53* | -8 | -5 | 1 | -5
Cc1cc(S(=O)(=O)N2CCN(c3ccccn3)CC2)ccc1F | -8 | 6 | -2 | 7 | -23
O=C(Nc1ccc(Cl)c(Cl)c1)Nc1ccon1 | 1 | 1 | -3 | 26 | -23
Cc1ccc(C)c(N2CCN(C(=O)CCn3c(=O)[nH]c4ccccc4c3=O)CC2)c1 | . | -16 | -2 | 1 | 5
Cc1ccc(NC(=O)C(=O)NCCN2CCN(C(=S)Nc3ccccc3)CC2)cc1 | 14 | 3 | -3 | 4 | -34*
C#CCOCCOCCOCCNc1nc(N2CCN(C(=O)[C@H](Cc3ccc(O)cc3)n3cc(CCO)nn3)CC2)nc(N2CCN(C(=O)[C@H](Cc3ccc(O)cc3)n3cc(CCO)nn3)CC2)n1 | . | . | -4 | -3 | -10
CCCCC(=O)Nc1ccccc1CC | -65* | -15 | 4 | 3 | -13
CCOC(=O)c1cnc(Nc2nc3ccccc3o2)nc1CSC(=S)N(CC)CC | -60* | -8 | 0 | 2 | -3
Cc1csc2nc(CNS(=O)(=O)N(C)C)cn12 | 6 | 1 | . | 1 | -72*
Cc1onc(-c2c(F)cccc2Cl)c1C(=O)OCC(=O)Nc1cccc(S(=O)(=O)N(C)C)c1 | -97* | -26 | . | . | .
Cc1c(Cl)cccc1NC(=O)CCn1cnnn1 | . | 6 | -2 | 0 | 1
CC(=O)c1cccc(NC(=O)NCCc2c[nH]c3ccccc23)c1 | -12 | -5 | 13 | 5 | -12
CCOC(=O)N1CCc2c(sc3c2c(=O)n(-c2ccc(Cl)cc2)c(=O)n3CC(C)C)C1 | . | 8 | -3 | 3 | 5
Cc1cccc(NC(=S)NC2CC3CCC(C2)N3Cc2ccco2)c1C (configuration not stated) | -14 | -11 | -3 | 1 | -21
Cc1cc2c(c(=O)n1Cc1ccccc1)C1O[C@](c3ccsc3)(Cc3ccccc31)O2 | . | . | -2 | 1 | -15
Cn1ncc2c(Nc3cccc(C#N)c3)ncnc21 | . | -17 | -2 | -4 | -3
Cc1cc(C)cc(OCC(=O)Nc2ccc(N3CCN(C(=O)c4ccco4)CC3)cc2)c1 | 28 | 37* | -2 | 9 | -8
CC(C)c1noc(-c2ccccc2OCC(=O)Nc2cccc([N+](=O)[O-])c2)n1 | . | 1 | -2 | -2 | -19
COc1ccc(NS(=O)(=O)c2ccc(N3CCCC3)c(N)c2)cc1 | 4 | 4 | -6 | 38* | -6
CCOc1ccc(OCC)c(Nc2nc3ccc(Cl)cc3n3cnnc23)c1 | . | 2 | 0 | 1 | -36*
COc1ccc(NC(=O)c2cc(-c3cc(F)ccc3OC)n[nH]2)c(C)c1 | -51* | -8 | . | . | .
COc1ccc(NC2CCCN(C(=O)CCN3Cc4ccccc4C3=O)C2)cc1 (configuration not stated) | -5 | -3 | -3 | 2 | -94*
CCOC(=O)Cn1nc(-c2ccccc2)c2cnc3ccc(OCC)cc3c21 | . | 6 | -3 | 13 | -15
SMILES | DRD3 antagonist | D3 ag | D1 potentiator | D1 agonist | D1 antag
COc1ccc(N2CCN(C(=O)c3c(C)oc4ncn(CC(C)C)c(=O)c34)CC2)cc1 | . | 1 | -3 | 2 | 4
Cc1nc2c(-c3ccccc3)c[nH]n2c(=O)c1Cc1ccccc1 | -9 | -5 | . | 36* | -20
CCCCc1cc(=O)oc2cc(C)c3c(C)coc3c12 | . | -10 | 0 | 4 | -5
CCCN(CCC)CCCNC(=O)c1cc2c(=O)oc3ccc(C)cc3c2s1 | . | -6 | -3 | -1 | -2
CC(C)CCn1c(=O)c2sccc2n2c(CCCC(=O)NCCc3ccccc3)nnc12 | . | -9 | -4 | 0 | -8
O=C1NC(=S)N/C1=C/c1cc([N+](=O)[O-])ccc1N1CCOCC1 | -1 | 4 | 0 | 1 | 18
CCN1CCc2c(OCc3ccccc3)cccc2C1=O | 2 | -9 | 0 | 4 | -38*
C=CCNC(=O)NC(=O)COC(=O)/C(C#N)=C/c1cc(C)n(CCC(C)C)c1C | 3 | 13 | 1 | 3 | 10
COc1ccc(CNC(=O)COC(=O)/C=C/c2ccc(Cl)cc2)cc1 | 11 | 0 | 2 | -3 | -1
COc1ccc2c(C)c(CC(=O)NCCc3ccc(Cl)cc3)c(=O)oc2c1C | . | 5 | 2 | 0 | 6
O=C(O)CC1c2ccccc2C=Cc2ccccc21 | -20 | -7 | -6 | 0 | -32*
CC(=O)Nc1ccc(CN2CCCC(C(=O)c3cccc(C(F)(F)F)c3)C2)cc1 (configuration not stated) | ? | -4 | -5 | 10 | -2
CNC(=O)c1c(NC(=O)c2ccc(S(=O)(=O)N(C)c3ccccc3)cc2)sc2c1CCN(C(C)C)C2 | 22 | 4 | -1 | 90* | -12
COc1cc(NC(=O)c2ccco2)c(OC)cc1NC(=O)Nc1ccc(Cl)cc1 | 32 | 15 | -5 | 2 | -44*
CCCCSCCCNC(=O)CN1C(=O)COc2ccc(S(=O)(=O)N3CCC(C)CC3)cc21 | . | -13 | -3 | 8 | -4
Cc1cccc(NC(=O)c2cc(S(=O)(=O)N3CCc4ccccc43)cn2C)c1 | 33 | 1 | -2 | 8 | 5
CC(CN1CCN(C)CC1)OC(=O)c1ccccc1Cl (configuration not stated) | -52* | -2 | 0 | 4 | 3
COc1ccc(-c2nc(C#N)c(N3CCc4ccccc4C3)o2)cc1OC | 53 | 36* | -8 | 0 | 6
COc1cc(OC)c(CN2CCc3c([nH]c4ccccc34)C2)cc1Br | 16 | -12 | -9 | 7 | -49*
COCc1ccc(-c2c(-c3ccc(OC)cc3)oc(=O)c3cc(OC)c(OC)cc23)cc1 | 98 | 34* | . | . | .
Cc1ccc(C(C)C)c(OCCCCCN2CCOCC2)c1 | -52* | -17 | -10 | 1 | 8
CCOC(=O)c1sc2nc(C)nc(NCc3ccccc3OC)c2c1C | 69 | 33* | 2 | 9 | -8
C[C@@H]1[C@H]2[C@@H](O[C@@H]3O[C@H](CO)[C@@H](O)[C@H](O)[C@H]3O)OC=C(C(=O)O)[C@H]2C[C@@H]1O | -12 | 43* | 1 | 14 | 1
O=C(NCCc1nc2ccccc2n1CCOc1ccc(Cl)cc1)C1CCCCC1 | . | . | -3 | 17 | -4
Cc1ccc(NC(=O)CN(C)C(=O)c2cccc(-n3cccc3)c2)cc1 | -2 | -23 | -8 | 0 | -40*
CCN(Cc1ccc2c(c1)OCO2)C(=O)CSc1nc(C)nc2sc(C)c(C)c12 | 60 | 40* | -9 | 3 | 9
